Test systems include NCI-H23 lung; NCI-H322M lung; HOP-62 NSCLC; NCI-H460 lung; HOP-92 NSCLC; NCI-H522 lung; A549/ATCC NSCLC; 786-0 renal; COLO 205 colon.
Holding throughout (assay): NCI-60 one-dose screen, 48 h (100 = growth as untreated, 0 = no growth, -100 = all killed)
Common to all, as to details: 10 µM unless noted

Compounds without any hit were thinned out: in the full panel of roughly 83,000, 20% have a hit.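 Note: values are percent growth. 100 is the growth of untreated cells, values between 100 and 0 indicate rising inhibition; between -100 and 0 indicates cell death.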 Unmarked numbers belong to inactive results. Active and inactive are the calls of the source. Rule for the calls: active = growth percent below 10; inactive = the rest.

As for `CC(C)[C@]12O[C@H]1[C@@H]1O[C@]13[C@]1(O[C@H]1C[C@H]1c4c(C(=O)c5ccccc5)oc(OC(=O)c5ccccc5)c4CC[C@@]13C)[C@@H]2O`, the growth with NCI-H23 lung was -14.9% (active); in the test with NCI-H322M lung, 9.46% (active); in the test with HOP-62 NSCLC, -0.399% (active); with NCI-H460 lung it was 9.07% (active); with HOP-92 NSCLC, -9.38% (active); with NCI-H522 lung, -39.6% (active). Moreover, the growth is 1.72% (active) in the test with A549/ATCC NSCLC, 1.31% (active) in the test with 786-0 renal and -57% (active) with COLO 205 colon.
Turning to `Cc1cccc(N2CCN(C(C)C#N)CC2)c1` (centres undefined), the growth with NCI-H23 lung was 97.6%; in the test with NCI-H322M lung it was 93.8%; with NCI-H460 lung, 109%; in the test on HOP-92 NSCLC, 91.4%; in the test with NCI-H522 lung, 88.9%; in the test with A549/ATCC NSCLC, 107%. Besides, the growth in the test on 786-0 renal was 90.3%; in the test on COLO 205 colon it was 105%.
Turning to `CCOC(=O)[C@@H](C)C[C@H](Cc1ccccc1)NC(=O)c1csc([C@@H](C[C@H](C(C)C)N(C)C(=O)CNC(=O)[C@H]2CCCCN2C)OC(C)=O)n1`, the growth in the test with NCI-H23 lung was 31.7%; with NCI-H322M lung, 44.7%; in the test with HOP-62 NSCLC it was 23.5%; in the test on NCI-H460 lung, 5.98% (active); in the test on HOP-92 NSCLC it was 47.5%; with NCI-H522 lung it was -12.8% (active). In addition, the growth was 16.4% in the test with A549/ATCC NSCLC, 19.8% in the test with 786-0 renal and -11.6% (active) with COLO 205 colon.
In the case of `CCOC(=O)[C@@H](C)C[C@H](Cc1ccccc1)NC(=O)c1csc([C@@H](C[C@H](C(C)C)N(C)C(=O)[C@H](CCC(C)C)NC(=O)[C@H]2CCCCN2C)OC(C)=O)n1`, the growth with NCI-H23 lung was 25.3%; with NCI-H322M lung, 28.2%; with HOP-62 NSCLC, 13.8%; with NCI-H460 lung it was 5.8% (active); in the test with HOP-92 NSCLC, -1.79% (active); with NCI-H522 lung, -27% (active). The growth is 8.64% (active) with A549/ATCC NSCLC and 3.93% (active) in the test on 786-0 renal.
On to `COc1cc(C=Nc2cccc(C(=O)O)c2)ccc1N(CCCl)CCCl`, for which the growth with NCI-H23 lung is 103%; with NCI-H322M lung, 100%; in the test with HOP-62 NSCLC, 118%; in the test on NCI-H460 lung, 75.4%; in the test with HOP-92 NSCLC, 101%; in the test on NCI-H522 lung, -3.21% (active). Also, the values for the growth with A549/ATCC NSCLC, with 786-0 renal and in the test on COLO 205 colon were 96.6%, 105% and 67.1%, respectively.
With `COc1ccc2nc(NC(=O)COc3cc(/C=C\c4cc(OC)c(OC)c(OC)c4)ccc3OC)sc2c1`, the growth in the test on NCI-H23 lung was 32.1%; in the test with NCI-H322M lung it was 25.3%; in the test on NCI-H460 lung, 4.25% (active); in the test on HOP-92 NSCLC it was 50.9%; in the test with NCI-H522 lung, -19.7% (active); with A549/ATCC NSCLC, 25.7%. In addition, the growth was 61% in the test with 786-0 renal and 26% in the test on COLO 205 colon.
Regarding `Clc1cc(N2CC2)nc(N2CC2)n1`, the growth in the test with NCI-H23 lung is 56%; in the test with NCI-H322M lung, 103%; in the test on HOP-62 NSCLC, 63.9%; with NCI-H460 lung, 23.6%; in the test with HOP-92 NSCLC, 68.4%; with NCI-H522 lung, 67.2%. Further, the values for the growth in the test with A549/ATCC NSCLC, in the test with 786-0 renal and in the test on COLO 205 colon were 62.3%, 76.1% and 81.3%, respectively.
Regarding `COc1ccc(NC([Se])=NC23CC4CC(CC(C4)C2)C3)cc1`, the growth with NCI-H23 lung is -23% (active); in the test with NCI-H322M lung it was 3.73% (active); in the test with HOP-62 NSCLC, -0.819% (active); in the test with NCI-H460 lung it was -8.63% (active); in the test on HOP-92 NSCLC, -6.73% (active); with NCI-H522 lung, -32.6% (active). In addition, the growth in the test with A549/ATCC NSCLC was -0.959% (active); in the test with 786-0 renal, -42.1% (active); in the test on COLO 205 colon, -32.1% (active).

Source of the values: PubChem BioAssay (NCI).
